Measurements from the supplement of paper PMC11417369.
± gives the standard deviation of the averaged measurements. Whole data set: some 25,000 sequences, median “ln(normalized median fluorescence intensity)” near 8.6, cut for the highest 2% near 10. Shown is part of a subset that was picked to be rich in the highest values.

System: PfAP2-EXP AP2 domain (GST-tagged)
Experiment: gcPBM binding intensity (ln(normalized median fluorescence intensity)); higher = stronger DNA binding
Method in brief: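 Binding of GST-tagged P. falciparum DNA-binding domains, expressed in E. coli and used at about 25 μg on average, was carried out for 1 h in 1× PBS containing 1% milk, 0.2 mg/ml BSA, 0.5% salmon testes DNA and 0.03% Triton X-100. The target was an Agilent 4 × 180k array of primer-extended double-stranded 36-bp intergenic genomic probes plus negative controls, read with Alexa488 anti-GST antibody at 488 nm. Binding intensity is the highest Masliner-normalised natural-log median intensity across replicate spots of either probe orientation.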

| Sequence | gcPBM binding intensity (ln) |
| --- | --- |
| TATATAAATATATATACACACAAAAAAAAAAAAAAA [CACACA_site1406] | 8.36 ± 0.52 |
| CATATATAAATATATACACACATACATACATACATA [CACACA_site5988] | 8.73 ± 0.3 |
| AAAATAATATTTAATACACACATAATTATAATATAA [CACACA_site782] | 8.48 ± 0.32 |
| GGATACGCTTTTGTACCACTCCCCCTTTTGGGAATA [CACACA_negctrl_site1363] | 8.88 ± 0.33 |
| AGTGTATATAGAAACATACACACATATTAATTTTAC [CACACA_site3127] | 8.3 ± 0.28 |
| TATAATATATACAAATGTACATATATATATATATAT [XGTACX_site4559] | 10.2 ± 0.42 |
| AATAAACATAAATAAAAATTATAAAATATATATATG [CACACA_negctrl_site1709] | 8.38 ± 0.32 |
| TAAATAAATAAAAAAACACACATATAAATATAAATA [CACACA_site7815] | 8.56 ± 0.4 |
| ATGTAGAATTGTAAATGTACATGAAACACATATTCA [XGTACX_site3436] | 8.79 ± 0.34 |
| ATAATATAATATATATGTACACATCCTTTTTGTGTA [XGTACX_site2879] | 8.62 ± 0.4 |
| TCATACATGTATATGTGTACATATAATGTATATTCC [XGTACX_site6082] | 8.3 ± 0.3 |
| AATGATAAATAAAAAGCATGCAACAAATAAAAATAA [TGCATGCA_site453] | 9.84 ± 0.22 |
| AATACATTTATGAGCTGTACACATTTATTTGAGCTA [XGTACX_site7695] | 8.51 ± 0.27 |
| AATGTATATATATATATATATATATATATTTATTTA [CACACA_negctrl_site113] | 8.43 ± 0.14 |
| GTGTTTTTTTTAGATTGTACATATATATATATATAT [XGTACX_site4562] | 10.3 ± 0.33 |
| AAAAAAAAAAGAAAAAGTACATACATACATATATAT [XGTACX_site6405] | 8.46 ± 0.36 |
| TGACCTGTTCAGGTAACACACATATAAACACATACA [CACACA_site4186] | 8.8 ± 0.43 |
| TATTATAATAAAATATGTACACACATACACACATAT [XGTACX_site2360] | 8.8 ± 0.33 |
| CATAATATATATTGAGCATGCTACTATTGTTAGAAA [TGCATGCA_site740] | 9 ± 0.31 |
| AACAATTATTGTAATGCATGCACTGAATATAGAAAG [TGCATGCA_site889] | 10.3 ± 0.24 |
| CAATTAAAAAATAATACATGCATATAAATAGATATT [TGCATGCA_site427] | 8.71 ± 0.38 |
| TCACATACATTACTTACACACCATATTAAGATATAC [CACACA_site4415] | 8.68 ± 0.43 |

| Sequence | gcPBM binding intensity (ln) |
| --- | --- |
| AAATAAAAACATAACAGTACAGTTAACATTTTTATA [XGTACX_site3479] | 8.29 ± 0.35 |
| AAGTAATACAACACGCACATATATATATATATATAT [GTGCAC_negctrl_site89] | 10.3 ± 0.3 |
| TTTTTAAAAATAACAGAAAAGAATTACAGATTTTTT [XGTACX_negctrl_site472] | 8.34 ± 0.41 |
| ATATATATATATATATGTACGTATTCATAAACAACA [XGTACX_site4282] | 10.2 ± 0.6 |
| AAAATTATATATTATAGTACATAAAATTTTGATATA [XGTACX_site994] | 8.39 ± 0.35 |
| ATGTATGTGTATATATGTACATAATATATATCTTTT [XGTACX_site8666] | 8.65 ± 0.32 |
| ACTATAAATATATACACATGCGCACACACAAGTGGG [TGCATGCA_site432] | 8.77 ± 0.39 |
| AGGTAGTTCTGTATCACACACATATATATATATATA [CACACA_site2214] | 10.3 ± 0.47 |
| ATATATTTTTTAAATTTAAAAATTATAAAATTTATA [TGCATGCA_negctrl_site36] | 8.16 ± 0.45 |
| AAGATATGAGGGAATACACACATATATATATATATA [CACACA_site1581] | 10.2 ± 0.43 |
| ATAAAATAAAATAAAAGTACATAAATATATATATAT [XGTACX_site6110] | 9.83 ± 0.28 |
| ATTAAAATCATATACACACCCATATATATATATATA [CACACA_site5050] | 10.1 ± 0.34 |
| ATATTGAAATGTTAATAGAAATATATGGTTAAATTG [XGTACX_negctrl_site212] | 8.34 ± 0.34 |
| AAAAAATAAATAAACATAAATAAATAAATAAATATA [XGTACX_negctrl_site340] | 8.49 ± 0.33 |
| TATATATATATATGATGTACACATTTTATTATTTGT [XGTACX_site1147] | 9.94 ± 0.31 |
| TGGTTTCAATAATTAATAAAATATATTATTGTGAAA [CACACA_negctrl_site442] | 7.95 ± 0.41 |
| TTAAATATAATATTATGTACTAAATATTTTTTTATT [XGTACX_site6121] | 8.09 ± 0.37 |
| AAAAAACACTTAAGGTGTACCTTTTAATATAAGTAT [XGTACX_site2397] | 8.38 ± 0.3 |
| GAATATTAAACAAACACACACACATATATTTATATA [CACACA_site7563] | 8.63 ± 0.42 |
| TATAAATAGATATATACACACTTGTGCAGAATATTA [CACACA_site7112] | 8.63 ± 0.25 |
| TAAAAAAAAAAAATGTGTACATATTATATATATCTT [XGTACX_site2615] | 8.22 ± 0.3 |
| TTATTTTTATATTTCACACACATATACTTTTACATA [CACACA_site4097] | 8.8 ± 0.47 |

| Sequence | gcPBM binding intensity (ln) |
| --- | --- |
| AGGATATATAAGTATACACACATATTTATATTTATA [CACACA_site6239] | 8.23 ± 0.42 |
| TGTAATAAATAGTACACACACACATATATATATATT [CACACA_site1388] | 8.73 ± 0.38 |
| TTTTTCTTTTTTACAGTGCATAAATATATGTATTGT [GTGCAC_site9399] | 8.61 ± 0.32 |
| TACATACACAGACACACACACATATATATATATATA [CACACA_site3557] | 10.2 ± 0.2 |
| AAAAAAAAGAAACACACACACATACACATAAATATA [CACACA_site3807] | 8.79 ± 0.47 |
| ATATTAATATACATATGTACATATATATATATATAT [XGTACX_site7425] | 10.2 ± 0.24 |
| AAAAAAAAAAAACATACACACATACATACAGATATA [CACACA_site4681] | 8.5 ± 0.64 |
| ATACAATGATATATACATATATATATATATATATAT [TGCATGCA_negctrl_site359] | 10.2 ± 0.49 |
| TATAATGAGGATAATAGTACATATGAATACAAAAAA [XGTACX_site3665] | 8.86 ± 0.45 |
| ATGTAAGTTGTGCATTCACACACATATATATATATA [CACACA_site9086] | 10.2 ± 0.2 |
| TTATGTAAATAATTTTGTACTTAAATTATTATATAA [XGTACX_site1491] | 8.08 ± 0.4 |
| CCATAAAAAGGATACACACACACACCCACATATATA [CACACA_site903] | 8.71 ± 0.45 |
| AAAAAATGCGACATGTGTACACATATATATATATAT [XGTACX_site1679] | 10.4 ± 0.11 |
| CATTTTAAAGAAAATACACACAAAAATAGATATATA [CACACA_site6773] | 8.66 ± 0.38 |
| CACAAAAATGTAATCACACATATATATATATATATA [CACACA_site5818] | 10.1 ± 0.38 |
| AATAAAATATAAACATTATATATATATATATATATA [GTGCAC_negctrl_site58] | 10.3 ± 0.38 |
| TATTTATTCTCCAACACACACACATATATATATATA [CACACA_site2894] | 10.1 ± 0.43 |
| GAAATTAAATGACATACACACTATATTATATATTTT [CACACA_site5693] | 8.34 ± 0.35 |
| TAAAAAATAAATATATGTACATATTTATTTTTTTTT [XGTACX_site850] | 8.21 ± 0.35 |
| ATAAATCTACACCGCACACAAAAACAACAAATATTA [CACACA_site5396] | 8.64 ± 0.58 |
| AAATCAAACTTTGGTGTGCACAAATATATACATATA [GTGCAC_site9986] | 9.1 ± 0.29 |
| ATTATTCGTTTTAAATGTACTCATATAAACGATAAA [XGTACX_site7866] | 8.52 ± 0.3 |

| Sequence | gcPBM binding intensity (ln) |
| --- | --- |
| ATTTGTATATAATATATATAATTTTTTTTTTTTGTT [XGTACX_negctrl_site425] | 8.2 ± 0.31 |
| GAATCACTAATTTTTTTACACACCACAATTTAATTT [CACACA_site8311] | 8.94 ± 0.47 |
| AAAAATTATGGACACACACACATATATATATATATT [CACACA_site4717] | 8.53 ± 0.31 |
| AAAAACTTAATATTCACACATATATATATATATATA [CACACA_site5240] | 10.2 ± 0.45 |
| ATATAATAATTGTACACATGCACACACAAATATTAT [TGCATGCA_site204] | 8.9 ± 0.29 |
| CACCCACCCACATACACACACATACACATATATATA [CACACA_site1722] | 9.3 ± 0.45 |
| ATATATATATATATATGTACACATATATATACTCAC [XGTACX_site8043] | 10 ± 0.4 |
| CTGTATAAAACCAATGCATGTAAATATATTAATATA [TGCATGCA_site511] | 9.1 ± 0.42 |
| AACAAATACAGACACACACACACACTAATAAAAAAA [CACACA_site8067] | 8.66 ± 0.52 |
| TATTATAATTAATATACACACGCTTATATATATATA [CACACA_site75] | 9.93 ± 0.3 |
| TATAGCATAAATATGTGTACATATTTATATGATATT [XGTACX_site6333] | 8.37 ± 0.28 |
| TTTTTTAAATTTAAAGTGCATTATTATATATTTGTA | 8.65 ± 0.15 |
| AATGGTAATCCACATACACACACACCGACACATATA [CACACA_site8876] | 8.72 ± 0.49 |
| AAAAGTCTTCAAATTTGTACATATATATATATATAT [XGTACX_site3404] | 10.29 ± 0.092 |
| TATATTTTTTAAACCACACACAATATAGAGTATAAT [CACACA_site4510] | 8.66 ± 0.47 |
| ACATACATACACCCACGTACGTACCGAAACACCACC [XGTACX_site1212] | 9.11 ± 0.35 |
| ATAAATTTTTTTTTTTTTTTTTTTTTTTTTTTTTTT [CACACA_negctrl_site508] | 9.19 ± 0.057 |
| TACATTTAAAAAAAAACACACATATATATATATATA [CACACA_site2535] | 10.3 ± 0.33 |
| AATATTTTATTTTTTCTCATTAAAAATTTTTTTTTT [CACACA_negctrl_site364] | 8.46 ± 0.45 |
| ATATATATATATAAAGGTACACATTTATTAAATATA [XGTACX_site7102] | 10.1 ± 0.12 |
| AAATATTAAATGGAAAACAAATATATATATCTTAAT [XGTACX_negctrl_site383] | 8.56 ± 0.38 |
| TATAAAATATAATTAGCACACATATATAAAATATAT [CACACA_site9355] | 8.21 ± 0.34 |
